Assay results as given in PubChem BioAssay (Tox21).
Inconclusive results are not listed. Activity calls are given as the source filed them. Unless noted, calls come from the whole dose curve; as a rule, active = well fitted curve in the direction sought with a large enough effect in the repeat runs; inconclusive = weak or mixed curves; inactive = no such curve, though single readings can be large; an effect the other way counts as inactive or inconclusive.

What was measured:
[1] = qHTS assay for small molecule agonists of the p53 signaling pathway (AID 651631; calls by dose curve; note: nearly all actives have a fitted effect of over 15% in size)
In short: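 Stably transfected HCT-116 cells (beta-lactamase behind p53 response elements) get compounds after a 5 h settling period; 16 h later at 37 °C, FRET substrate is loaded and fluorescence read after 2 h.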

[2] = qHTS assay for small molecules that induce genotoxicity in human embryonic kidney cells expressing luciferase-tagged ATAD5 (AID 651632); note: nearly all actives have a fitted effect of over 15% in size
In short: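 DMSO vehicle served as the control. HEK293T reporter cells, 16 hr at 37C, then 30 min Amplite at room temperature; ATAD5 induction is measured as luciferase activity.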

[3] = qHTS assay for small molecule agonists of the p53 signaling pathway - cell viability (AID 651633; calls by dose curve;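 note: p53RE-bla HCT reporter cells with a stable beta-lactamase p53 reporter; series mostly up to about 83 µM; nearly all actives have a fitted effect of over 30% in size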)
In short: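 p53RE-bla cells were treated with compound for 16 hours at 37 C. Cytotoxicity was then measured as CellTiter-Glo luminescence after 30 min at room temperature.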

[4] = qHTS assay for small molecules that induce genotoxicity in human embryonic kidney cells expressing luciferase-tagged ATAD5 - cell viability (AID 651634; calls by dose curve; note: nearly all actives have a fitted effect of over 25% in size)
In short: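 Here HEK293T cells with the ATAD5 luciferase reporter are incubated with test compounds for 15.5 hr, and cytotoxicity is then gauged by measuring protease activity in live cells using fluorescence.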

[5] = qHTS assay for small molecule disruptors of the mitochondrial membrane potential - cell viability (AID 720634; calls by dose curve;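 note: human HepG2 liver cancer cells; series mostly up to about 83 µM; nearly all actives have a fitted effect of over 20% in size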)
In short: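 Viability of HepG2 cells is scored from ATP content by luminescence; cells are exposed to compound for 1 hr at 37 C and 5% CO2, then dosed with m-MPI dye before the CellTiter-Glo reagent.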

[6] = qHTS assay to test for compound auto fluorescence at 590 nm (red) in HepG2 cells (AID 720674)
In short: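 HepG2 cells, 2,000 per well in MEM with 10% FBS, attached overnight at 37 C, then got 23 nL compound or DMSO. After 1 hr at 37 C, 5% CO2, red fluorescence was read at 540/590 nm against Rose Bengal sodium as reference.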

[7] = qHTS assay to test for compound auto fluorescence at 535 nm (green) in HepG2 cells (AID 720675)
[8] = qHTS assay to test for compound auto fluorescence at 460 nm (blue) in HEK293 cells (AID 720678)
In short: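 HEK293 cells (2,000/well, medium with 10% dialyzed FBS) attached 4-5 hr, then exposed to compound overnight at 37C, 5% CO2. Blue fluorescence read at 405/460 nm, with triamterene as reference fluorophore.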

[9] = qHTS assay to test for compound auto fluorescence at 590 nm (red) in HEK293 cells (AID 720679)
In short: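 HEK293 cells (2,000/well, 10% dialyzed FBS) attached 4-5 hr, then dosed with compound or DMSO and incubated overnight at 37C, 5% CO2. Red fluorescence read at 540/590 nm, Rose Bengal sodium as reference fluorophore.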

[10] = qHTS assay to test for compound auto fluorescence at 535 nm (green) in HEK293 cells (AID 720680)
[11] = qHTS assay to test for compound auto fluorescence at 460 nm (blue) in HEK293 cell free culture (AID 720681)
In short: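 Compounds were added to cell-free DMEM with 10% FBS and fluorescence read directly. The blue channel used 405 nm excitation and 460 nm emission, with triamterene as the reference fluorophore.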

[12] = qHTS assay to test for compound auto fluorescence at 535 nm (green) in HEK293 cell free culture (AID 720682)
In short: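 Using fluorescein as calibrant, autofluorescence was quantified at 485/535 nm in cell-free DMEM containing 10% FBS after pintool addition of compound or vehicle.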

[13] = qHTS assay to test for compound auto fluorescence at 590 nm (red) in HEK293 cell free culture (AID 720683)
In short: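 Cell-free wells of DMEM with 10% FBS received compound, and intrinsic fluorescence was read at excitation/emission 540/590 nm. Values expressed as equivalence to Rose Bengal sodium.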

[14] = qHTS assay to test for compound auto fluorescence at 590 nm (red) in HepG2 cell free culture (AID 720684)
In short: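 Rose Bengal sodium served as the reference for red signal. Test compounds were dispensed into serum-containing MEM (10% FBS) without cells, and plates were read at 540/590 nm.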

[15] = qHTS assay to test for compound auto fluorescence at 460 nm (blue) in HepG2 cell free culture (AID 720685)
In short: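 Cell-free plates of MEM plus 10% FBS received 23 nL compound or DMSO vehicle; blue-channel (405/460 nm) intensity scored against triamterene as reference fluorophore.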

[16] = qHTS assay to test for compound auto fluorescence at 535 nm (green) in HepG2 cell free culture (AID 720686)
[17] = qHTS assay to test for compound auto fluorescence at 460 nm (blue) in HepG2 cells (AID 720687)
In short: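 HepG2 cells in MEM with 10% FBS, attached overnight at 37 C, were exposed to compound or DMSO for 1 hr at 37 C, 5% CO2. Blue fluorescence was read at 405/460 nm, with triamterene as reference fluorophore.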

[18] = biological target: Glucocorticoid receptor (Homo sapiens) (UniProt P04150); test: qHTS assay to identify small molecule agonists of the glucocorticoid receptor (GR) signaling pathway (AID 720691; active = well fitted activation curve with a large enough effect in the signal ratio in the repeat runs, not every such curve was filed as active; the % refers to the signal ratio)
In short: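 Compounds in DMSO, alongside positive controls, were added to GR-bla HeLa reporter cells and incubated 18 h at 37 C; GRE-driven beta-lactamase was detected by fluorescence after 2 h with FRET substrate at room temperature.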

[19] = biological target: Glucocorticoid receptor (Homo sapiens) (UniProt P04150); test: qHTS assay to identify small molecule antagonists of the glucocorticoid receptor (GR) signaling pathway (AID 720692; active = well fitted inhibition curve with a large enough effect in the signal ratio in the repeat runs, not every such curve was filed as active; the % refers to the signal ratio)
In short: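 In a 1536-well cell format, compounds were added 4 h after seeding GR-bla HeLa cells, together with dexamethasone at 5 nM final; reporter activity was measured by FRET-substrate fluorescence following 18 h at 37 C.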

[20] = qHTS assay for small molecule disruptors of the mitochondrial membrane potential (AID 720635)
In short: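 HepG2 cells exposed to compound 1 hr at 37C, then Mito-MPS dye 30 min. Ratio read of aggregate (540/590 nm) versus monomer (490/535 nm) fluorescence.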
% is set by controls: 0 for no effect and ±100 for the full control effect.

Glucocorticoid receptor (Homo sapiens), sequence (P04150 whole entry, looked up): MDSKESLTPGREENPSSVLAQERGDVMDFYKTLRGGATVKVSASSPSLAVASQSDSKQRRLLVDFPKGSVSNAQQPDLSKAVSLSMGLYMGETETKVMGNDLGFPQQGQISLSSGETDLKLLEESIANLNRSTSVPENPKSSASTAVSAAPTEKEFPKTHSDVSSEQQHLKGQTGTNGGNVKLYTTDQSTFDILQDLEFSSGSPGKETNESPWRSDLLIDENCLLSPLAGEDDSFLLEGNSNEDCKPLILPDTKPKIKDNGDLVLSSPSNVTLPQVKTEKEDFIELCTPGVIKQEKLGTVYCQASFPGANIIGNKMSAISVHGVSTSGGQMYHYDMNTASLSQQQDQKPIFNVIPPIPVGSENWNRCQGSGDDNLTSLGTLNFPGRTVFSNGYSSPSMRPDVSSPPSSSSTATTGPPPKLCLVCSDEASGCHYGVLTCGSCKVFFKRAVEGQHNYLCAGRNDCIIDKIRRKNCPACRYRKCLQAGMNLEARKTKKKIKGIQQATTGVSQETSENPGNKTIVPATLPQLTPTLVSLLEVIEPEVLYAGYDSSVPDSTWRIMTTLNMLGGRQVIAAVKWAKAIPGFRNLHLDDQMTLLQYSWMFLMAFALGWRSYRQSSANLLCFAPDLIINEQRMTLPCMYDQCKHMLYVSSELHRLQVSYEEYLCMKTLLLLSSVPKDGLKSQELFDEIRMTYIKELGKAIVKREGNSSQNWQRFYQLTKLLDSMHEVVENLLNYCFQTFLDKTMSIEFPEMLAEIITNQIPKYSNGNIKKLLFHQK

OC[C@@H](O)[C@H](O)[C@@H](O)[C@@H](O)CO
inactive: outcome [1] | outcome [2] | outcome [3] | Potency [4] | outcome [5] | outcome [6] | outcome [7] | outcome [8] | outcome [9] | outcome [10] | outcome [11] | outcome [12] | outcome [13] | outcome [14] | outcome [15] | outcome [16]

COCC(=O)Nc1c(I)c(C(=O)NCC(O)CO)c(I)c(C(=O)N(C)CC(O)CO)c1I (stereo unspecified)
inactive: outcome [1] | outcome [2] | outcome [3] | Potency [4] | outcome [5] | fluorescence, relative to Rose Bengal [6] -0.339% [at 18.6 µM] | fluorescence, % of fluorescein control [7] 0.0261% [at 18.6 µM] | fluorescence, % of triamterene [8] -0.157% [at 18.6 µM] | fluorescence, % of fluorescent control [9] 0.231% [at 18.6 µM] | fluorescence, % of fluorescein [10] -0.025% [at 18.6 µM] | fluorescence, % of fluorescent control [11] -0.0015% [at 18.6 µM] | fluorescence, % of fluorescent control [13] 0.0121% [at 18.6 µM] | fluorescence, % of Rose Bengal [14] 0.0461% [at 18.6 µM] | fluorescence, % of fluorescent control [15] -0.109% [at 18.6 µM] | fluorescence, % of fluorescent control [17] -0.143% [at 18.6 µM]

CCOC(=O)CCCCCCCCC(=O)OCC
inactive: outcome [1] | outcome [2] | outcome [3] | Potency [4] | outcome [6] | outcome [7] | outcome [8] | outcome [9] | outcome [10] | outcome [11] | outcome [12] | outcome [13] | outcome [14] | outcome [15] | outcome [16] | outcome [17]

CCCCCCCCOC(C)=O
inactive: outcome [1] | outcome [2] | outcome [3] | Potency [4] | outcome [5] | outcome [6] | outcome [7] | outcome [8] | outcome [9] | outcome [10] | outcome [11] | outcome [13] | outcome [14] | outcome [15] | outcome [16]

CC(=O)Nc1ncc([N+](=O)[O-])s1
inactive: outcome [1] | outcome [2] | outcome [3] | Potency [4] | outcome [5] | outcome [6] | outcome [7] | outcome [8] | outcome [9] | outcome [10] | outcome [11] | outcome [12] | outcome [13] | outcome [14] | outcome [16] | outcome [17] | Potency [18]

O=C(O)Cc1cccc(-c2cc(CCCCCCc3ccc(O[C@H]4O[C@H](CO)[C@@H](O)[C@H](O)[C@@H]4O)c(-c4cccc(CC(=O)O)c4)c3)ccc2O[C@H]2O[C@H](CO)[C@@H](O)[C@H](O)[C@@H]2O)c1
inactive: outcome [1] | outcome [2] | outcome [3] | Potency [4] | outcome [5] | outcome [6] | outcome [7] | outcome [8] | outcome [9] | outcome [10] | outcome [11] | outcome [13] | outcome [14] | outcome [15] | outcome [17]

Cc1ccc2c(c1)c1c3n2CCNC3CCC1 (stereo unspecified)
inactive: outcome [1] | outcome [2] | outcome [3] | Potency [4] | outcome [5] | outcome [6] | outcome [7] | outcome [8] | outcome [9] | outcome [10] | outcome [11] | outcome [12] | outcome [13] | outcome [14] | outcome [15] | outcome [16] | outcome [17] | Potency [18] | outcome [19]

CC(C)C(=O)c1ccccc1
inactive: outcome [1] | outcome [2] | outcome [3] | Potency [4] | outcome [6] | outcome [7] | outcome [8] | outcome [9] | outcome [10] | outcome [11] | outcome [13] | outcome [14] | outcome [15] | outcome [16] | outcome [17]

CCC(=O)OCCC(C)CCC=C(C)C (stereo unspecified)
inactive: outcome [1] | outcome [3] | Potency [4] | outcome [5] | outcome [6] | outcome [7] | outcome [8] | outcome [9] | outcome [10] | outcome [11] | outcome [13] | outcome [14] | outcome [16] | outcome [17]

CC(C)CCCC(C)CC=O (stereo unspecified)
inactive: outcome [1] | outcome [3] | Potency [4] | outcome [5] | outcome [6] | outcome [7] | outcome [8] | outcome [9] | outcome [10] | outcome [11] | outcome [12] | outcome [13] | outcome [14] | outcome [15] | outcome [17]

COCCOCCOCCOC
inactive: outcome [1] | outcome [3] | Potency [4] | outcome [5] | Potency [20] | outcome [6] | outcome [7] | outcome [8] | outcome [9] | outcome [10] | outcome [11] | outcome [12] | outcome [13] | outcome [14] | outcome [16] | outcome [17] | Potency [18] | outcome [19]

CCNC(=O)/C=C/c1cccc(Br)c1
inactive: outcome [1] | outcome [3] | Potency [4] | outcome [5] | outcome [6] | outcome [7] | outcome [8] | outcome [9] | outcome [10] | outcome [11] | outcome [12] | outcome [13] | outcome [14] | outcome [15] | outcome [16] | outcome [17] | Potency [18]

C1=CCC(c2ccccc2)CC1 (stereo unspecified)
inactive: outcome [1] | outcome [3] | Potency [4] | outcome [5] | Potency [20] | outcome [6] | outcome [7] | outcome [8] | outcome [9] | outcome [10] | outcome [11] | outcome [12] | outcome [13] | outcome [14] | outcome [15] | outcome [16] | Potency [18]

C[N+](C)(C)CC(O)CCl (stereo unspecified)
inactive: outcome [1] | outcome [2] | outcome [3] | Potency [4] | outcome [6] | outcome [7] | outcome [8] | outcome [9] | outcome [10] | outcome [11] | outcome [12] | outcome [13] | outcome [14] | outcome [16] | Potency [18] | outcome [19]

Cc1nc(C)nc(N2C[C@@H](C)N(c3ccnc([C@@H](C)O)n3)[C@@H](C)C2)n1
inactive: outcome [1] | outcome [3] | Potency [4] | outcome [5] | Potency [20] | outcome [6] | outcome [7] | outcome [8] | outcome [9] | outcome [10] | outcome [11] | outcome [13] | outcome [14] | outcome [16] | outcome [17] | outcome [19]
